Sampled rows, rich in hits. Any-hit rate of the full collection: about 1%.
SNCA expr inh – inhibitors of alpha-synuclein (SNCA) gene expression | HEK-293 SNCA-luciferase knock-in, luminescence, 24 h | Potency, µM (series often up to 57.2 µM), usual class: inhibitors | 0.17% of 140,000 active | AID 1671194; note: nearly all actives have a fitted effect of over 45% in size
IP6K1 inhibitor – blocks human inositol hexakisphosphate kinase 1. IP6K1 kinase, ADP-Glo luminescence, 2 h; hits give low values. activity change, % (series mostly up to about 58 µM). 0.81% of 140,000 active. AID 1645851; in the data active = activity change below about -25%
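ADP-Glo luminescence measures ADP made by human IP6K1 during a 2 h RT reaction with ATP/IP6 (mix at 1.3 mM/130 uM); top library doses 57.5 and 19.1 uM final.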
GPT2 inh – blocks human glutamate pyruvate transaminase 2; AID 1671188; 0.25% of 100,000 active; Recombinant GPT2, coupled pyruvate oxidase/HRP Amplex Red fluorescence; Potency, µM (doses to about 57.7 µM), usual class: inhibitors; note: nearly all actives have a fitted effect of over 60% in size
Target sequence (Q8TD30 whole entry, looked up): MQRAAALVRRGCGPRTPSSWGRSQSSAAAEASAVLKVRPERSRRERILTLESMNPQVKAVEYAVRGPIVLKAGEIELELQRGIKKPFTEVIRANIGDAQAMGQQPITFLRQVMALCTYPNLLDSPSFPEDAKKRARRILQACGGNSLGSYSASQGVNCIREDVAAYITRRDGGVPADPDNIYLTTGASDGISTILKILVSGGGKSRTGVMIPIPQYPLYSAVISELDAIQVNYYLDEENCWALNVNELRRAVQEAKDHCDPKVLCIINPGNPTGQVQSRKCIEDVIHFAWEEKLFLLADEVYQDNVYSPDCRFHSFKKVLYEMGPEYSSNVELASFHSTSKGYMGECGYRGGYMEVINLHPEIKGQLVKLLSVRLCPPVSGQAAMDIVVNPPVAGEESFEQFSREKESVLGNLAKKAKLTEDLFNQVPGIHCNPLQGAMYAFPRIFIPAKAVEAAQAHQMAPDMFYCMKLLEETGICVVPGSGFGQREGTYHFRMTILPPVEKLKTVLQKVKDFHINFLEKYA
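Fluorescence read-out: pyruvate from GPT2 turnover coupled to pyruvate oxidase, HRP and Amplex Red (0.2mM ThPP, 0.2U/mL PO and HRP, 50uM Amplex final). Substrates 250uM a-KG, 2mM L-alanine; enzyme 10ng/uL; 30 min RT.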
SNCA viab count – cell viability loss counter-screen; HEK-293-SNCA-luc viability, GF-AFC fluorescence, 24 h; Potency, µM (doses to about 57.1 µM), actives largely listed as cytotoxic; 0.12% of 150,000 active; AID 1671193; note: nearly all actives have a fitted effect of over 30% in size
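HEK-293-SNCA-luc cells (1500/well) plated 24 h, then exposed 24 h to a dilution series; GF-AFC added 30 min at 37C, fluorescence 405/540 nm; normalised to medium-only and DMSO wells, Hill fit.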
IP6K1 inh cnf – human IP6K1 inhibition, confirmatory; shares compounds with IP6K1 inhibitor; recombinant IP6K1 kinase, ADP-Glo luminescence, 2 h; Potency, µM (titrated, usually from 49 µM), actives largely listed as inhibitors; 13% of 1,200 active; note: nearly all actives have a fitted effect of over 65% in size
A number is an active result; – = inactive; ? = inconclusive; · = no result given; [ ] = remark or other dose. Unless noted, calls come from the whole dose curve; as a rule, active = well fitted curve in the direction sought with a large enough effect; inconclusive = small, poorly fitted or top-dose-only effect, or another doubt; inactive = no such curve, though single readings can be large; an effect the other way counts as inactive or inconclusive.

SMILES	SNCA expr inh	IP6K1 inhibitor	GPT2 inh	SNCA viab count	IP6K1 inh cnf
COCCn1c(=O)c(C(=O)N2CCC(C#N)CC2)nc2cccnc21	–	–	–	–	·
Cc1ccc(C(=O)Nc2nc3nc(C)cc(=O)n3[nH]2)cc1	–	-26.8	·	–	–
c1ccc(-c2cc3c(cn2)NCCN(Cc2ccsc2)C3)cc1	–	-25.4	–	–	–
COCCCNc1nc(NCc2cccc(Cl)c2)c2cnn(C)c2n1	–	-31.7	·	–	?
COc1cccc(CN2CCCN(S(C)(=O)=O)C(c3ccccc3)CC(=O)NCC2)c1 (stereo unspecified)	–	–	–	–	·
C=C1C(=O)OC2/C=C(\CO)CC/C=C(\C=O)C(O)C(OC(=O)C(C)CC)C12 (stereo unspecified)	·	–	–	?	·
Cc1ccccc1[C@@H]1CN(C(=O)CCC(=O)NC2CCCC2)C[C@H]1C(=O)O	–	-35	–[11.5 µM]	–	–
CC(=O)Nc1ccc(-n2c(CCC(=O)O)ccc2-c2ccc(C)cc2)cc1	–	–	·	–	·
CCC(=O)OCCCNc1nc(-c2ccc(Cl)cc2)nc2ccccc12	–	-25.3	·	–	?
Cc1ccc(NC(=O)C(NS(=O)(=O)c2ccc3c(c2)CCC(=O)N3)c2ccccc2)cc1C (stereo unspecified)	–	-32	·	–	–
O=C(O)c1ccccc1Nc1ccccc1	–	·	–	–	·
COc1cc([C@H]2Oc3cc([C@H]4Oc5cc(O)cc(O)c5C(=O)[C@@H]4O)ccc3O[C@@H]2CO)ccc1O	–	-79	–	–	7.3µM
Cc1ccc(F)c(C(=O)N[C@H](Cc2ccccc2)C2CC(O)C2)c1Cl (stereo partly specified)	–	-34	?	–	–
CCCCCCCC(=O)[O-].CCCCCCCC(=O)[O-].[Zn+2]	–	-36	–	–	?
COc1cncc(Nc2cnc3ccc(-c4ccccc4)nn23)c1	–	-36	?	–	?
CC(=O)N1CCCC(c2nn(-c3ccccn3)c(=O)[nH]2)C1 (stereo unspecified)	–	-25	–	–	–
Cc1ccc(C(=O)N(CCCN)[C@@H](c2oc3cc(Cl)ccc3c(=O)c2Cc2ccccc2)C(C)C)cc1	?	·	–	?	·
COCCN1CCC(N2CCN(S(=O)(=O)c3cccc(Cl)c3)CC2)C1=O (stereo unspecified)	–	–	–	–	·
C#C[C@]1(O)CC[C@H]2[C@@H]3CCc4cc(OC)ccc4[C@H]3CC[C@@]21C	–	-26.6	–	–	?
O=C1CC(c2ccccc2)Cc2[nH]c(=O)c(C(=O)Nc3cccc(F)c3)cc21 (stereo unspecified)	–	-93	·	–	–
C=C1/C(=C/C=C2\CCC[C@]3(C)[C@@H]([C@H](C)/C=C/[C@@H](C)C(C)C)CC[C@@H]23)C[C@@H](O)C[C@@H]1O	·	–	–	–	·
CCOc1ccccc1NC(=O)[C@H]1CCC[C@H]1NC(=O)c1ccc(OC)cc1	–	–	–	?	·
CCOC(=O)N1CCN(Cc2nc3cc(NC(=O)c4ccccc4Cl)ccc3n2C(C)C)CC1	–	-25.1	·	–	–
CCc1cccc(NC(=O)Cn2cccc2-c2nc(-c3ccccc3)no2)c1	–	–	–	–	·
O=C(Nc1cccc(OC(F)(F)F)c1)c1cc(-c2ccc[nH]2)n[nH]1	–	–	–	–	?
SMILES	SNCA expr inh	IP6K1 inhibitor	GPT2 inh	SNCA viab count	IP6K1 inh cnf
COc1ccc(-c2ccc(C(=O)N(C)C)c(Cl)c2)nn1	·	-46	·	·	?
COc1ccc(S(=O)(=O)N(CC(=O)NCc2ccccc2)c2ccc(C)cc2)cc1OC	–	-25.9	·	?	–
O=C(C1CCCN1C(=O)c1cccc(-c2ccccn2)c1)N1CCC(c2ccccc2)CC1 (stereo unspecified)	–	–	–	–	·
CC(C)c1ccc(-c2nc(C(N)=O)c3c(n2)n(-c2ccc4c(c2)OCO4)c(=O)n3C)cc1	–	–	·	–	·
COc1ccc(NC(=O)CC2C(=O)N(c3ccccc3)C(=O)N2CCc2sccc2C)cc1 (stereo unspecified)	–	-32.9	·	–	–
Cc1ccc(-c2nnc3ccc(Nc4cccc(N(C)C)c4)nn23)nc1	–	-25	–	–	–
O=C(Nc1ccc(C(=O)N2CCN(c3ccc(F)cc3)CC2)cc1)c1nsc2ccccc12	–	–	·	–	·
COc1ccc(NS(=O)(=O)c2ccc3nc(-c4ccccc4)[nH]c3c2)cc1	–	-31	·	–	–
CCOc1ccccc1NC(=O)n1ncc2cc(Cl)ccc21	–	-37	·	–	–
COC[C@H]1C[C@@H](N(C)C)[C@H](O)[C@@H]1O	–	-25.4	–	–	?
Cn1ncc2c(C(=O)NCC3CC3)cc(-c3cccnc3)nc21	–	–	–	–	·
CN(C)C/C=C/C(=O)Nc1cccc(C(=O)Nc2ccc(Nc3nccc(-c4cccnc4)n3)cc2)c1	·	-28.6	?	?	?
